Reference: PubChem BioAssay (Tox21)
Results filed as inconclusive are left out. Entries that show only a call come without a potency. Unmarked numbers belong to inactive results. Activity calls are given as the source filed them. Calls come from the whole dose curve; as a rule, active = well fitted curve in the direction sought with a large enough effect in the repeat runs; inconclusive = weak or mixed curves; inactive = no such curve, though single readings can be large; an effect the other way counts as inactive or inconclusive.

Test: qHTS RealTime-Glo MT Cell Viability Assay in HepG2 cells - 0 hour (AID 1224889); note: nearly all actives have a fitted effect of over 50% in size; note: potency is the fitted concentration of half-maximal effect
Settings: RealTime-Glo luminescence; series mostly up to 76.8 µM
Method in brief: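 Luminescence read-out: viable HepG2 cells reduce a prosubstrate to a NanoLuc substrate, giving a signal proportional to live cell number. Reads taken at 0, 8, 16, 24, 32 and 40 h of compound exposure at 37 C.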

SMILES | Potency | activity change, negative = cytotoxicity
Cc1ccccc1C(=O)N1CC/C(=N\OS(=O)(=O)O)c2ccc(Cl)cc21 | inactive | –
CCOC(=O)CC#N | inactive | –
OC(CCN1CCCCC1)(c1ccccc1)c1ccccc1 | inactive | –
C[N+](C)(C)CC(O)CCl (centres undefined) | inactive | –
CCCCCCCC/C=C\CCCCCCCC(=O)OC[C@@H](O)[C@H]1OC[C@H](O)[C@H]1O | inactive | –
O=C(O)c1ccc(OCCN2CCCCC2)cc1 | inactive | –
NS(=O)(=O)c1cc2c(cc1Cl)NC(CC1CCCC1)NS2(=O)=O (centres undefined) | inactive | –
CC(C)COC(=O)/C=C/c1ccccc1 | inactive | –
O=S1(=O)CCCC1 | inactive | –
CC1CCC(C(C)(C)S)C(=O)C1 (centres undefined) | inactive | –
CCNC(=O)/C=C/c1cccc(Br)c1 | inactive | –
C=COCCOCCOC=C | inactive | –
COc1cc(C=O)ccc1OC(=O)C(C)C | inactive | –
CCOC(=O)CCc1ccccc1 | inactive | –
Cc1nc(C)nc(N2C[C@@H](C)N(c3ccnc([C@@H](C)O)n3)[C@@H](C)C2)n1 | inactive | –
NS(=O)(=O)c1ccc(Cl)c(S(N)(=O)=O)c1 | inactive | –
CCCCCCCC[Si](OCC)(OCC)OCC | inactive | –
O=C(c1ccc2c(c1)C(=O)OC2=O)c1ccc2c(c1)C(=O)OC2=O | inactive | –
O=C(Nc1cccc(C2=NCCN2)c1)Nc1cccc(C2=NCCN2)c1 | – | -1.91% [at 15.8 µM]
CC(C)=CC(C)(C)C | inactive | –
C[C@@H]1C[C@H]2[C@@H]3C[C@H](F)C4=CC(=O)C=C[C@]4(C)[C@@]3(F)[C@@H](O)C[C@]2(C)[C@@]1(O)C(=O)CO | 21.3 µM (active) | –
Cc1c(C(C)C)c(=O)n(-c2ccccc2)n1C | inactive | –
CC(C)CCC(=O)CCC(C)C | inactive | –
N#CCCOCCOCCC#N | inactive | –
CC(C)(C)c1ccc(C=O)cc1 | inactive | –
CCN(Cc1cccc(S(=O)(=O)O)c1)c1ccccc1 | inactive | –

Test: A CellTox Green Cytotoxicity Assay to monitor cytotoxicity in HepG2 cells - 8 hour (AID 1224890); note: nearly all actives have a fitted effect of over 45% in size
Settings: CellTox Green fluorescence; series mostly up to 76.8 µM
Method in brief: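 Read-out is fluorescence of a cyanine dye excluded from live cells that stains DNA of dead HepG2 cells, with signal proportional to cytotoxicity. Plates were read at 0, 8, 16, 24, 32 and 40 h after compound addition.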

SMILES | Potency
c1ccccc1 | inactive
C[CH2][Ge]([Cl])([CH2]C)[CH2]C | inactive
CCOc1ccc(NC(=O)OC(C)C)cc1OCC | inactive
CCCCCCCCOC(C)=O | inactive
FC(F)(F)c1ccc(Cl)cc1Cl | inactive
COC(=O)CCC(=O)O | inactive
CC(C)COC(=O)CCCCC(=O)OCC(C)C | inactive
CC1(N)CCC(C(C)(C)N)CC1 (centres undefined) | inactive
C=CC(C)(O)CC/C=C(\C)CC (centres undefined) | inactive
O=CN1CCOCC1 | inactive
C=C(C)C(=O)OC | inactive

Test: qHTS assay to identify small molecule antagonists of the estrogen receptor alpha (ER-alpha) signaling pathway using the BG1 cell line in the presence of 0.1 nM 17-beta-estradiol - cell viability counter screen (AID 1259241); note: nearly all actives have a fitted effect of over 40% in size
Settings: VM7Luc4E2 (BG1) viability, CellTiter-Fluor protease, 22 h, 0.1 nM estradiol agonist added; series mostly up to 92.4 µM
Method in brief: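 In this screen, hormone-deprived VM7Luc4E2 cells were seeded at 4,000 per well, dosed with compound and 0.1 nM estradiol final, and incubated 22 hr at 37C and 5% CO2; fluorogenic live-cell protease signal reported viability.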

SMILES | Potency | activity change, negative = cytotoxicity
Cc1ccccc1C(=O)N1CC/C(=N\OS(=O)(=O)O)c2ccc(Cl)cc21 | inactive | –
C[CH2][Ge]([Cl])([CH2]C)[CH2]C | inactive | –
CCOC(=O)CC#N | inactive | –
CCOc1ccc(NC(=O)OC(C)C)cc1OCC | inactive | –
OC(CCN1CCCCC1)(c1ccccc1)c1ccccc1 | inactive | –
C[N+](C)(C)CC(O)CCl (centres undefined) | inactive | –
CCCCCCCC/C=C\CCCCCCCC(=O)OC[C@@H](O)[C@H]1OC[C@H](O)[C@H]1O | inactive | –
CCCCCCCCOC(C)=O | inactive | –
O=C(O)c1ccc(OCCN2CCCCC2)cc1 | inactive | –
FC(F)(F)c1ccc(Cl)cc1Cl | inactive | –
COC(=O)CCC(=O)O | inactive | –
NS(=O)(=O)c1cc2c(cc1Cl)NC(CC1CCCC1)NS2(=O)=O (centres undefined) | inactive | –
CC(C)COC(=O)CCCCC(=O)OCC(C)C | inactive | –
CC(C)COC(=O)/C=C/c1ccccc1 | inactive | –
CC1(N)CCC(C(C)(C)N)CC1 (centres undefined) | inactive | –
O=S1(=O)CCCC1 | inactive | –
CC1CCC(C(C)(C)S)C(=O)C1 (centres undefined) | inactive | –
CCNC(=O)/C=C/c1cccc(Br)c1 | inactive | –

SMILES | Potency | activity change, negative = cytotoxicity
C=COCCOCCOC=C | inactive | –
COc1cc(C=O)ccc1OC(=O)C(C)C | inactive | –
CCOC(=O)CCc1ccccc1 | inactive | –
Cc1nc(C)nc(N2C[C@@H](C)N(c3ccnc([C@@H](C)O)n3)[C@@H](C)C2)n1 | inactive | –
NS(=O)(=O)c1ccc(Cl)c(S(N)(=O)=O)c1 | inactive | –
CCCCCCCC[Si](OCC)(OCC)OCC | inactive | –
O=C(c1ccc2c(c1)C(=O)OC2=O)c1ccc2c(c1)C(=O)OC2=O | inactive | –
C=CC(C)(O)CC/C=C(\C)CC (centres undefined) | inactive | –
O=C(Nc1cccc(C2=NCCN2)c1)Nc1cccc(C2=NCCN2)c1 | – | -3.18% [at 19 µM]
CC(C)=CC(C)(C)C | inactive | –
O=CN1CCOCC1 | inactive | –
C[C@@H]1C[C@H]2[C@@H]3C[C@H](F)C4=CC(=O)C=C[C@]4(C)[C@@]3(F)[C@@H](O)C[C@]2(C)[C@@]1(O)C(=O)CO | inactive | –
Cc1c(C(C)C)c(=O)n(-c2ccccc2)n1C | inactive | –
CC(C)CCC(=O)CCC(C)C | inactive | –
C=C(C)C(=O)OC | inactive | –
N#CCCOCCOCCC#N | inactive | –
CC(C)(C)c1ccc(C=O)cc1 | inactive | –
CCN(Cc1cccc(S(=O)(=O)O)c1)c1ccccc1 | inactive | –

Test: qHTS assay to identify small molecule antagonists of the androgen receptor (AR) signaling pathway using the MDA cell line in the presence of 0.5 nM R1881 - cell viability counter screen (AID 1259242); note: nearly all actives have a fitted effect of over 45% in size
Settings: MDA-kb2 viability, CellTiter-Fluor protease fluorescence, 16 h; series mostly up to 92.4 µM
Method in brief: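 Counter screen for cytotoxicity run in the same wells as the AR antagonist reporter screen: MDA-kb2 cells were treated 16 hr with test compounds and 0.5 nM R1881, then live-cell protease activity was measured by fluorescence.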

SMILES | Potency | viability change, negative = cytotoxic
Cc1ccccc1C(=O)N1CC/C(=N\OS(=O)(=O)O)c2ccc(Cl)cc21 | inactive | –
C[CH2][Ge]([Cl])([CH2]C)[CH2]C | inactive | –
CCOC(=O)CC#N | inactive | –
CCOc1ccc(NC(=O)OC(C)C)cc1OCC | inactive | –
OC(CCN1CCCCC1)(c1ccccc1)c1ccccc1 | inactive | –
C[N+](C)(C)CC(O)CCl (centres undefined) | inactive | –
CCCCCCCC/C=C\CCCCCCCC(=O)OC[C@@H](O)[C@H]1OC[C@H](O)[C@H]1O | inactive | –
CCCCCCCCOC(C)=O | inactive | –
O=C(O)c1ccc(OCCN2CCCCC2)cc1 | inactive | –
FC(F)(F)c1ccc(Cl)cc1Cl | inactive | –
COC(=O)CCC(=O)O | inactive | –
NS(=O)(=O)c1cc2c(cc1Cl)NC(CC1CCCC1)NS2(=O)=O (centres undefined) | inactive | –
CC(C)COC(=O)CCCCC(=O)OCC(C)C | inactive | –
CC(C)COC(=O)/C=C/c1ccccc1 | inactive | –
CC1(N)CCC(C(C)(C)N)CC1 (centres undefined) | inactive | –
O=S1(=O)CCCC1 | inactive | –
CC1CCC(C(C)(C)S)C(=O)C1 (centres undefined) | inactive | –
CCNC(=O)/C=C/c1cccc(Br)c1 | inactive | –

SMILES | Potency | viability change, negative = cytotoxic
C=COCCOCCOC=C | inactive | –
COc1cc(C=O)ccc1OC(=O)C(C)C | inactive | –
CCOC(=O)CCc1ccccc1 | inactive | –
Cc1nc(C)nc(N2C[C@@H](C)N(c3ccnc([C@@H](C)O)n3)[C@@H](C)C2)n1 | inactive | –
NS(=O)(=O)c1ccc(Cl)c(S(N)(=O)=O)c1 | inactive | –
CCCCCCCC[Si](OCC)(OCC)OCC | inactive | –
O=C(c1ccc2c(c1)C(=O)OC2=O)c1ccc2c(c1)C(=O)OC2=O | inactive | –
C=CC(C)(O)CC/C=C(\C)CC (centres undefined) | inactive | –
O=C(Nc1cccc(C2=NCCN2)c1)Nc1cccc(C2=NCCN2)c1 | – | -0.888% [at 19 µM]
CC(C)=CC(C)(C)C | inactive | –
O=CN1CCOCC1 | inactive | –
C[C@@H]1C[C@H]2[C@@H]3C[C@H](F)C4=CC(=O)C=C[C@]4(C)[C@@]3(F)[C@@H](O)C[C@]2(C)[C@@]1(O)C(=O)CO | inactive | –
Cc1c(C(C)C)c(=O)n(-c2ccccc2)n1C | inactive | –
CC(C)CCC(=O)CCC(C)C | inactive | –
C=C(C)C(=O)OC | inactive | –
N#CCCOCCOCCC#N | inactive | –
CC(C)(C)c1ccc(C=O)cc1 | inactive | –
CCN(Cc1cccc(S(=O)(=O)O)c1)c1ccccc1 | inactive | –
